Our source for the inhibition values is ChEMBL document CHEMBL1961873, “Compounds: GSK PKIS; Assays: Nanosyn kinase panel” (2012).

In general, inhibition refers to the change of the read-out against control, counted positive when it falls.

Test [1] concerns the target Serine/threonine-protein kinase pim-2 (Homo sapiens) (UniProt Q9P1W9). The following applies: at 1 µM.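 Also: each value is a mean of the inhibition measurements against the kinase.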
The target of test [2] is Serine/threonine-protein kinase pim-3 (Homo sapiens) (UniProt Q86V86). The following applies: at 0.1 µM.
The target is the same in test [3]. Conditions: at 1 µM.
Test [4] concerns the target T1, MAP kinase-activated protein kinase 5 (Homo sapiens) (UniProt Q8IW41).
T1 sequence (whole entry): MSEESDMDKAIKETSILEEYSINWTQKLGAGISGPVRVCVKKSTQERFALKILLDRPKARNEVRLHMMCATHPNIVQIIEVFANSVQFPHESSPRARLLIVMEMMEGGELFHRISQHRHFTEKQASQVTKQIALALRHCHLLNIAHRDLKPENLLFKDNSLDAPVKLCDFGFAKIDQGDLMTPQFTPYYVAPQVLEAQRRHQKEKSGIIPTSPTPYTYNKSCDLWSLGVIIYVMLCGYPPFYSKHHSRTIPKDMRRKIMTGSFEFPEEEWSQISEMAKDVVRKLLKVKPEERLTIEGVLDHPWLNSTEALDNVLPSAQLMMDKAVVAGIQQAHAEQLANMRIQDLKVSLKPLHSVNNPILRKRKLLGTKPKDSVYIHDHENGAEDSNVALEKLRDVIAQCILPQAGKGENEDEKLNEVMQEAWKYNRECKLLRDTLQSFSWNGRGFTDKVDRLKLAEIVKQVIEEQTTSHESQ
Conditions: at 0.1 µM.

The target of test [5] is T1, MAP kinase-activated protein kinase 5 (Homo sapiens). Conditions: at 1 µM.
For test [6], the target named is Serine/threonine-protein kinase SIK1 (Homo sapiens) (UniProt P57059). The following applies: at 0.1 µM.
Test [7] has the same target. The following applies: at 1 µM.
The target in test [8] is Serine/threonine-protein kinase SIK2 (Homo sapiens) (UniProt Q9H0K1). The following applies: at 0.1 µM.
Test [9] shares this target. Conditions: at 1 µM.
Test [10] addresses T2, Serine/threonine-protein kinase TBK1 (Homo sapiens) (UniProt Q9UHD2).
T2 sequence (whole entry): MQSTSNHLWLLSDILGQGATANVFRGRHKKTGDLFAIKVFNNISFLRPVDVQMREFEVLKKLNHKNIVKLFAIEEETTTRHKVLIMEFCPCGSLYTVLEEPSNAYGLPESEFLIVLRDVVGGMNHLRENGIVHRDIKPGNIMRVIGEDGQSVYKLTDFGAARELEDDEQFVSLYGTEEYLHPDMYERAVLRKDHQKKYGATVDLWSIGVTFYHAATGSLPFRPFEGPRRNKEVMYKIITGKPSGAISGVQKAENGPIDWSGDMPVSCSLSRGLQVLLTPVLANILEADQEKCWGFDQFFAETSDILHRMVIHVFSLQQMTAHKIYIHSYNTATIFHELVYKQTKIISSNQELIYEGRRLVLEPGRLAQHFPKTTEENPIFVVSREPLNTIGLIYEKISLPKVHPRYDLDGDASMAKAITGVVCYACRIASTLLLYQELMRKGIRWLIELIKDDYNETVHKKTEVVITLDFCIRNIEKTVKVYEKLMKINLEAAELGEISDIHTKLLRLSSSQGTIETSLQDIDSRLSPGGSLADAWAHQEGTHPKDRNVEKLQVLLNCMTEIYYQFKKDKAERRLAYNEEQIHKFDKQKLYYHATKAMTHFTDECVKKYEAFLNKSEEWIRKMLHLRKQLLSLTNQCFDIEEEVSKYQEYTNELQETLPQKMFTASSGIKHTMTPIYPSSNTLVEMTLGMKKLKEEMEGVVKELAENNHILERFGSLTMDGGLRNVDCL
The following applies: at 0.1 µM.

Test [11] deals with T2, Serine/threonine-protein kinase TBK1 (Homo sapiens). Conditions: at 1 µM.
Test [12] addresses T3, Testis-specific serine/threonine-protein kinase 1 (Homo sapiens) (UniProt Q9BXA7).
T3 sequence (whole entry): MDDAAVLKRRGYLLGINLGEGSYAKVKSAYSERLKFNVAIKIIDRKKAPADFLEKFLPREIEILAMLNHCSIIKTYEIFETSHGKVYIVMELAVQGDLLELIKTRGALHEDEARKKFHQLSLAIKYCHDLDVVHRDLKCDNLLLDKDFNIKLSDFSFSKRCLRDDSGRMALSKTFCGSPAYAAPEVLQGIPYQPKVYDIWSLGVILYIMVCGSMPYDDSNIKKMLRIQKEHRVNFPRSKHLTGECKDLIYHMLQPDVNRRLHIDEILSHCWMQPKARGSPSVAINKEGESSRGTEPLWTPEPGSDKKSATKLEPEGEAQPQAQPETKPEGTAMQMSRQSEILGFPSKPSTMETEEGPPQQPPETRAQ
Conditions: at 0.1 µM.

Test [13] has as its target T3, Testis-specific serine/threonine-protein kinase 1 (Homo sapiens). Conditions: at 1 µM.
In test [14] the target is T4, Testis-specific serine/threonine-protein kinase 2 (Homo sapiens) (UniProt Q96PF2).
T4 sequence (whole entry): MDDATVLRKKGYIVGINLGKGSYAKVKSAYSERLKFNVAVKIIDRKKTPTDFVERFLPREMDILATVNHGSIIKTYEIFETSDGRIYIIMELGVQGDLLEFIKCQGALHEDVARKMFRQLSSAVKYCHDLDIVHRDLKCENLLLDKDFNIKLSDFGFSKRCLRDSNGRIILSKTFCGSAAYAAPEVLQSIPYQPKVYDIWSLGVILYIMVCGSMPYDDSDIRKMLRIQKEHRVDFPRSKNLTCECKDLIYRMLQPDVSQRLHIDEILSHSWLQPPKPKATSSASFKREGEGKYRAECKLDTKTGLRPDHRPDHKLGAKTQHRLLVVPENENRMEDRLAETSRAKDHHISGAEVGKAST
The following applies: at 0.1 µM.

Test [15] addresses T4, Testis-specific serine/threonine-protein kinase 2 (Homo sapiens). The following applies: at 1 µM.
Test [16] concerns the target Casein kinase I isoform alpha (Homo sapiens) (UniProt P48729). Conditions: at 0.1 µM.
Test [17] shares this target. The following applies: at 1 µM.
The target in test [18] is Casein kinase I isoform gamma-1 (Homo sapiens) (UniProt Q9HCP0). The following applies: at 0.1 µM.
Test [19] has the same target. The following applies: at 1 µM.
The target in test [20] is Casein kinase I isoform gamma-2 (Homo sapiens) (UniProt P78368). Conditions: at 0.1 µM.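 Also: values are mean inhibition figures reported as part of the GSK PKIS dataset.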

Each structure is given as a SMILES string. “And” between values parts separate entries of the source, which are not always exact repeats. Identical values can stand only once.

Chain of Serine/threonine-protein kinase pim-2 (Homo sapiens) (Q9P1W9 whole entry, looked up): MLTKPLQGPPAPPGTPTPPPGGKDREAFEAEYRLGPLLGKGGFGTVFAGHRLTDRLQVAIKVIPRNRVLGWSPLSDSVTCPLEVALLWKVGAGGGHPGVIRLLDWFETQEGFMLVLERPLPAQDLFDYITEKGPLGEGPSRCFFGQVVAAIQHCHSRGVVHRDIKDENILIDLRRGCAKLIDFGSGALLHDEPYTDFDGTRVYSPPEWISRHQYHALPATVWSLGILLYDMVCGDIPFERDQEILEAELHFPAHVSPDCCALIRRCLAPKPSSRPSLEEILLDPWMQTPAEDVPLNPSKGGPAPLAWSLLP
Chain of Casein kinase I isoform gamma-1 (Homo sapiens) (Q9HCP0 whole entry, looked up, canonical isoform): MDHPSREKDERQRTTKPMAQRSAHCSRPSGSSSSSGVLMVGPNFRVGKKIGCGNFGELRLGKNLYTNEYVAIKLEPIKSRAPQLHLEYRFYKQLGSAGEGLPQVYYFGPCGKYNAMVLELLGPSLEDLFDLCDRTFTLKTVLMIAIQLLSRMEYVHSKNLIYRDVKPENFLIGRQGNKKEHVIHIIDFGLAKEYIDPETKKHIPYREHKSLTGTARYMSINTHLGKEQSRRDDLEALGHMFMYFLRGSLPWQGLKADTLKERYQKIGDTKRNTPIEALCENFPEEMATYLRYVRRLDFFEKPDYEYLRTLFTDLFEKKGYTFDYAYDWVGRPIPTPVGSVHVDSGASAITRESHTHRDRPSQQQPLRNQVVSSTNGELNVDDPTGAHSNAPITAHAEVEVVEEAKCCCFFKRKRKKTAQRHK
Chain of Casein kinase I isoform alpha (Homo sapiens) (P48729 2-337 limits assumed): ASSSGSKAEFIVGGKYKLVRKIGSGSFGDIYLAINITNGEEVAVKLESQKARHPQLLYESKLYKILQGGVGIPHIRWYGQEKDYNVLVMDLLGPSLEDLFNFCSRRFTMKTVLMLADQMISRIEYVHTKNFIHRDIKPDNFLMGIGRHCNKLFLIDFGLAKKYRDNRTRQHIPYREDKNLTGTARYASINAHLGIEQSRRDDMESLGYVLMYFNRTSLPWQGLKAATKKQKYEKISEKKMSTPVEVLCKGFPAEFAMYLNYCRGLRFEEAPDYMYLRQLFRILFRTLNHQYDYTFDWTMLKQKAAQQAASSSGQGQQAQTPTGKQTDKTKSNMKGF
Chain of Serine/threonine-protein kinase SIK1 (Homo sapiens) (P57059 whole entry): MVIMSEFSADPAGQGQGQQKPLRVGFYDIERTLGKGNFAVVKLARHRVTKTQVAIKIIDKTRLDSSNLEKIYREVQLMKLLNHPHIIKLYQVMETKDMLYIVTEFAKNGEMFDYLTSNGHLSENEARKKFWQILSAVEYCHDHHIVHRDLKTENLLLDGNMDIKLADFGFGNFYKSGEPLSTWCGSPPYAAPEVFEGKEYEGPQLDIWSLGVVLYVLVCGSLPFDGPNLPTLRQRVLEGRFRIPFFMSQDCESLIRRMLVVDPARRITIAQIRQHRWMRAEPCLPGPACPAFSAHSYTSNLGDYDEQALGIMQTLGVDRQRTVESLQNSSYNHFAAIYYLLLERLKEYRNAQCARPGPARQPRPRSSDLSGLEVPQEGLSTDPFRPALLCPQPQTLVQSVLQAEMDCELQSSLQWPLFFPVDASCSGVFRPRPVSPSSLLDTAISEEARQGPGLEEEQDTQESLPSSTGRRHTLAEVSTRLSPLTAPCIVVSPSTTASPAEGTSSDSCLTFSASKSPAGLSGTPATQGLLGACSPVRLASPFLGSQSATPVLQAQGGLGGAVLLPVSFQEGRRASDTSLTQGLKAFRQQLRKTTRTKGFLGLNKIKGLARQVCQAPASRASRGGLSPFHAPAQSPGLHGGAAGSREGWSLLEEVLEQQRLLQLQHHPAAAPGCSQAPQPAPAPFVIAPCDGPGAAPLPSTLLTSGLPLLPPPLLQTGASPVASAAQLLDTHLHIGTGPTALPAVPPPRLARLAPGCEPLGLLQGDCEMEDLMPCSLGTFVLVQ
Chain of Casein kinase I isoform gamma-2 (Homo sapiens) (P78368 whole entry, looked up, canonical isoform): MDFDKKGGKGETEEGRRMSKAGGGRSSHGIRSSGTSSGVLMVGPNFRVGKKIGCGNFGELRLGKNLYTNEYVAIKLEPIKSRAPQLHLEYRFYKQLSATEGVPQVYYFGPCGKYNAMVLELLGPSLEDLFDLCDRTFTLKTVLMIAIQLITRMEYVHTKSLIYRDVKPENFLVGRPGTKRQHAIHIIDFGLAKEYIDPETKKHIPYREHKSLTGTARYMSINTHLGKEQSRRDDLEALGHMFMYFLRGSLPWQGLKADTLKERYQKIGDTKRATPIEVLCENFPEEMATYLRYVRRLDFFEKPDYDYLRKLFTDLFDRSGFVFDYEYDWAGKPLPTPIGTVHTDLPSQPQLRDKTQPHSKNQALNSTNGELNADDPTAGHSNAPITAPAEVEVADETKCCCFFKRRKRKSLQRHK
Chain of Serine/threonine-protein kinase SIK2 (Homo sapiens) (Q9H0K1 whole entry, looked up): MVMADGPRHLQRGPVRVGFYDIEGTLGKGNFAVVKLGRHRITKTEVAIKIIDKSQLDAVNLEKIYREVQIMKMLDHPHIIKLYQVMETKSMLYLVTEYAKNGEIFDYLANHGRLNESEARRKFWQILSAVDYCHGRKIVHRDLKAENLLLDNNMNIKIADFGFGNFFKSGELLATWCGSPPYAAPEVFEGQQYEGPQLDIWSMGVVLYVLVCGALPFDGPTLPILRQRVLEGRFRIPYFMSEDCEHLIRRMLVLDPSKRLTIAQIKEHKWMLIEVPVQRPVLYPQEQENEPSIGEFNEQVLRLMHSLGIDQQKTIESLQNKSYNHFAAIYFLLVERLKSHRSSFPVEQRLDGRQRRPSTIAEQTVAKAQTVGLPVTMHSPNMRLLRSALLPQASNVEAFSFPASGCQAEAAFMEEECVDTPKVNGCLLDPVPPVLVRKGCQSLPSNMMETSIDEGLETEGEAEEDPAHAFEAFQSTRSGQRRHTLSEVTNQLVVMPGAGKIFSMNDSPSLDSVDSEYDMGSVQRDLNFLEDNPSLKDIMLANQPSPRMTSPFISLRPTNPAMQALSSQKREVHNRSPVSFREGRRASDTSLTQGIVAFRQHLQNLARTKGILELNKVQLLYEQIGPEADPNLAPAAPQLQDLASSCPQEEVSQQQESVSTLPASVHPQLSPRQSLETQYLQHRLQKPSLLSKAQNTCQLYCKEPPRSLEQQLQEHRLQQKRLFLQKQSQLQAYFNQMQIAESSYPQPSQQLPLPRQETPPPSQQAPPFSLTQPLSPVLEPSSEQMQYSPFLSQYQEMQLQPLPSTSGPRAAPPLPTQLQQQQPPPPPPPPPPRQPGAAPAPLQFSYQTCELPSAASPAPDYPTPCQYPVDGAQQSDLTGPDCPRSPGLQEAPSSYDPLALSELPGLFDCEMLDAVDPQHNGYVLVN

Turning to `Cc1c2ccc(N(C)c3ccnc(Nc4cccc(S(N)(=O)=O)c4)n3)cc2nn1C`, the inhibition was -3.16% in test [1]; -1.16% in test [2]; -2.47% in test [3]; 1.9% in [4]; 1.08% in test [5]; 4.24% in [6]. Further, the inhibition is 27.6% in test [7]; 3.64% in test [8]; 9.51% in test [9]; 4.99% in test [10]; 8.43% in test [11]; 3.59% in [12]. For the same compound, the inhibition came out at 3.32% in [13]; 1.26% in test [14]; 1.14% in test [15]; 3.21% in test [16]; 4.51% in [17]; 1.31% in test [18]. The inhibition is 1.52% in [19] and -0.37% in test [20].

On to `COc1ccccc1-c1cc(/C=C2\C(=O)Nc3ncc(Br)cc32)cc(Br)c1O`, for which the inhibition in test [1] is -0.06%; in [2], -1.67%; in [3], -1.54%; in [4], 1.35%; in test [5] it was 0.67%; in [6], 3.09%. The inhibition in test [7] worked out at 9.01%; in [8] it was 0.5%; in test [9], 10.4%; in test [10], 0.53%; in [11], 6.07%; in [12], 4.24%. For the same compound, the inhibition in test [13] came to 6.09%; in test [14], 2.5%; in test [15], 1.91%; in [16], 2.91%; in test [17], 5.66%; in test [18] it was 5.05%. Moreover, the figures for the inhibition in test [19] and in test [20] were 5.44% and 3.14%, respectively.

In the case of `COc1ccc(Nc2ncc(-c3ccccc3)o2)cc1OC`, the inhibition in [1] is 1.95%; in test [2] it was 0.89%; in test [3] it was 1.57%; in test [4] it was -0.17%; in test [5], -1.05%; in [6], 2.55%. Further, the inhibition in test [7] is 28.9%; in test [8] it was 1.69%; in test [9], 39%; in test [10] it was -0.12%; in [11], 10.7%; in test [12], 0.54%. Also, the inhibition turned out to be 1.75% in test [13]; 0.12% in test [14]; 0.02% in test [15]; 3.39% in test [16]; 6.61% in test [17]; 0.83% in test [18]. The inhibition in [19] is 3.24%; in test [20] it was 0.28%.

Turning to `CN1CCC(C(=O)Nc2n[nH]c3nc(-c4ccc(O)cc4)c(Br)cc23)CC1`, the inhibition was 14.5% and 16.5% in [1]; 8.95% and 8.97% in [2]; 48.5% and 44.8% in test [3]; 1.61% and 0.79% in test [4]; 3.66% and 0.86% in test [5]; 3.1% and 1.53% in test [6]. Further, the inhibition in test [7] was 9.27% and 8.23%; in test [8] it was 7.89% and -2.04%; in test [9], 9.87% and 5.33%; in [10], 4.48% and 3.27%; in [11], 6.1% and 2.08%; in test [12] it was 5.11% and 0.23%. Further, the inhibition in [13] is 7.56% and 2.61%; in [14], 3.45% and 1.03%; in test [15], 5.78% and 1.94%; in test [16] it was 2.56% and 1.97%; in test [17] it was 5.54% and 3%; in test [18], 0.95% and 1.75%. In addition, the inhibition in test [19] is 4.18% and 2.3%; in test [20], 1.05% and 1.85%.

As for `CCS(=O)(=O)c1ccc(OC)c(Nc2ncc(-c3cccc(F)c3)o2)c1`, the inhibition is 0.08% in [1]; 0.31% in [2]; 3.65% in [3]; 2.11% in [4]; 2.01% in [5]; 7.36% in test [6]. The inhibition in test [7] came out at 29.4%; in test [8] it was 8.6%; in test [9] it was 36.7%; in test [10], 5.98%; in test [11], 11.5%; in [12], 6.42%. Besides, the inhibition came out at 5.86% in test [13]; 3.41% in test [14]; 3.46% in test [15]; 5.47% in test [16]; 7.11% in test [17]; 4.64% in test [18]. The inhibition worked out at 5.04% in test [19] and 3.91% in [20].

In the case of `Cc1nnc(-c2cccc(-c3ccc(C(=O)NCC4CC4)cc3)c2)o1`, the inhibition was 1.27% in test [1]; 1.21% in test [2]; 5.19% in test [3]; 2.14% in test [4]; 4.28% in test [5]; 7.04% in [6]. In addition, the inhibition stood at 10.7% in [7]; 12.9% in test [8]; 5.76% in test [9]; 2.51% in test [10]; 6.92% in [11]; 4.11% in test [12]. Also, the inhibition in test [13] was 5.87%; in [14], 2.89%; in test [15], 3.75%; in test [16] it was 1.99%; in [17] it was 5.86%; in [18] it was 4.47%. The inhibition in test [19] came to 4.29%; in test [20] it was 2.71%.

As for `CCN1CCC(C(=O)Nc2n[nH]c3nnc(-c4cccc(F)c4F)cc23)CC1`, the inhibition in [1] is 0.25%; in test [2], -0.6%; in test [3], 2.08%; in [4] it was 0.03%; in test [5], -0.34%; in test [6] it was -3.64%. Moreover, the inhibition in test [7] is 0.15%; in test [8], -2.38%; in test [9], -0.5%; in test [10], 0.48%; in [11], 0.85%; in [12] it was -0.97%. Besides, the inhibition in [13] is -0.75%; in test [14], 0.04%; in [15], 0.43%; in test [16] it was -1.81%; in [17] it was -0.5%; in [18] it was 1.73%. Also, the inhibition was -0.13% in test [19] and -0.42% in test [20].
